A number with no mark means an inactive call. No rule for the calls is given here.

The target in this experiment is Pantothenate synthetase (Mycobacterium tuberculosis (strain ATCC 25618 / H37Rv)) (UniProt P9WIL5). As to the kind of experiment: Recombinant Mtb pantothenate synthetase (PanC) inhibitors, coupled enzyme, confirmatory (AID 375).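 Also: 0% = full reaction with vehicle and 100% = no enzyme background.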 The conditions noted are these: coupled enzyme assay; at 10 µM, stronger effect = higher value.
Pantothenate synthetase (Mycobacterium tuberculosis (strain ATCC 25618 / H37Rv)), sequence (P9WIL5 whole entry, looked up): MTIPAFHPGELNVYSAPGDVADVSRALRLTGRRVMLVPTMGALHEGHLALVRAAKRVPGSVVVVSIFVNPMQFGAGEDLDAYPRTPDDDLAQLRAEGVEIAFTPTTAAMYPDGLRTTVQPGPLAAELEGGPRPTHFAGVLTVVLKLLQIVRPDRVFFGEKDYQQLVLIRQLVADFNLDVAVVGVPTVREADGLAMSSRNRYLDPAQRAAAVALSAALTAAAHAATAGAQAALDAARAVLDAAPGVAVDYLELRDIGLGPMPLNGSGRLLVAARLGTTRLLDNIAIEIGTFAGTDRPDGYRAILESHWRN
On to `Cc1nc2ccc(NC(=O)N3CCSCC3)cc2s1`, for which the inhibition was 1%.
For `Cc1cc(C(=O)NCCN2CCCCC2C)n(-c2ccccc2)n1` (stereo not given) the value was 0%; for `COc1ccccc1NC(=O)C1=C(C)Nc2ncnn2C1c1ccc(C)o1` (stereo not given), 10%; for `Cc1cccc(-n2nc3c(c2NC(=O)CCC2CCCCC2)CS(=O)C3)c1C` (stereo not given), 3%.
In the case of `CCOC(=O)c1cc(C)sc1N1C(=O)C2C3C=CC(C3)C2C1=O` (stereo not given), the inhibition is 0%.
Turning to `Cn1c(C(=O)Nc2ccc3c(c2)OCO3)cc2c(=O)n(C)c3ccccc3c21`, the inhibition is 0%.
With `O=C(Nc1ccccc1)c1cccnc1N1CCOCC1`, the inhibition was 0%.
Consider `COc1cccc(-c2nc(CS(=O)(=O)CC(=O)NCc3ccc(Cl)cc3)c(C)o2)c1`, for which the inhibition is 0%.
As for `CCN(CC)CCCN(Cc1cc2cc(OC)ccc2[nH]c1=O)C(=O)Nc1ccccc1`, the figure is 9%; as for `COc1ccc2c(c1)C1(C)CC(C)(C)N2C(=O)N1c1ccccc1` (stereo not given), 4%; as for `CCOc1ccc(C2/C(=C(/O)c3ccccc3)C(=O)C(=O)N2CCCN(C)C)cc1OC` (stereo not given), 0%.
For `CCOC(=O)N1CCN(c2cc(=O)n(-c3ccc(OCC)cc3)c(=O)[nH]2)CC1` the value was 5%; for `CC(C)c1nnc(SCC(=O)NCc2ccco2)n1C`, 0%; for `CCOC(=O)N1CCN(C(=O)Nc2ccc3oc(C)nc3c2)CC1`, 7%.
As for `Cn1c(=O)cc(SCC(=O)NCC2CCCO2)c2ccc(Cl)cc21` (stereo not given), the figure is 10%.
As to `Cc1nn(C)cc1C1C2=C(CC(C)(C)CC2=O)OC2=C1C(=O)CC(C)(C)C2`, the inhibition is 0%.
As for `CCOc1ccc(NC(=O)CSc2nc3cccnc3n2CC)cc1`, the figure is 0%.
As for `CC1CCN(C(=O)C2CCN(S(=O)(=O)c3cnc[nH]3)CC2)CC1`, the figure is 5%.
As for `Cc1oc(-c2cccc(Cl)c2)nc1CN1CCC(C(=O)N2CCN(c3ccccc3F)CC2)CC1`, the inhibition was 2%.
As for `CCC1CCCN1Cn1cnc2c([nH]c3ccc(OC)cc32)c1=O` (stereo not given), the figure is 1%; as for `CCS(=O)(=O)NCCc1cc2c(OC)ccc(OC)c2[nH]c1=O`, 3%; as for `Cc1cc(C)n2nc(SCC(=O)N(C)Cc3ccccc3)nc2n1`, 3%.
As for `COC(C)(C)c1cc(C(C)(C)C)nc(N)n1`, the figure is 0%.
Regarding `NC(Cc1ccc(Oc2ccc(O)cc2)cc1)C(=O)O` (stereo not given), the inhibition was 0%.
As for `O=C(NCC1CCCO1)C1CCC(CNS(=O)(=O)c2ccccc2)CC1` (stereo not given), the figure is 5%.
With `CC1CCCC(C)N1C(=O)CSc1nnc(-c2cccs2)o1` (stereo not given), the inhibition is 1%.
Consider `COc1cc2c(=O)n(Cc3ccccc3)c(=O)n(CC(=O)NCc3ccco3)c2cc1OC`, for which the inhibition is 7%.
`CCCC(=O)Nc1ccc(NC(=O)c2ccccc2OC)cn1`: the inhibition is 0%.
As for `COc1ccc(-n2c(Cc3cccn3C)nnc2SCC(=O)Nc2ccccc2)cc1`, the figure is 0%.
As for `CC(C)CNc1oc(-c2ccc(F)cc2)nc1C#N`, the figure is 2%.
For `O=C(C1CCC1)N1CCc2cc(S(=O)(=O)Nc3ccc4c(c3)OCO4)ccc21` the value was 16%.
In the case of `CCOC(=O)c1[nH]c(C)c(C(=O)N2CCN(C(=O)c3ccco3)CC2)c1C`, the inhibition was 0%.
For `Cc1ccc(C)c(NC(=O)C2CCC(C)(C(=O)O)C2(C)C)c1` (stereo not given) the value was 0%; for `CCCCC(=O)NCCNc1nc2c(c(=O)n(C)c(=O)n2C)n1Cc1ccccc1`, 0%; for `COc1ccc(Nc2nc(-c3sc(N)nc3C)cs2)cc1`, 3%.
For `CCOc1ccc(NC(=O)C2CC(=O)N(C(C)C)C2)cc1` (stereo not given) the value was 2%.
For `Cc1ccc2c(c1)NC(=O)C(CC(=O)NCCN(CC(C)C)CC(C)C)O2` (stereo not given) the value was 2%; for `CC(=O)c1ccc(NC(=O)CSc2nnc(-c3ccoc3C)n2Cc2ccccc2)cc1`, 0%.
For the molecule `CC(C(=O)N1CC2(C)CC1CC(C)(C)C2)N1C(=O)c2ccccc2C1=O` (stereo not given), the inhibition is 8%.
As for `O=C(COC(=O)c1ccc(Br)o1)Nc1ccc(S(=O)(=O)N2CCCC2)cc1`, the figure is 5%.

One may read the inhibition as how much of the control response was suppressed.
